# Screening results: PubChem BioAssay, The Scripps Research Institute Molecular Screening Center
# A selection: hits, their analogues and other compounds. The true share with any hit is near 1.8%.
# PP5 primary: PP5 (human) phosphatase inhibition; P53041; purified PP5c, OMFP substrate fluorescence; inhibition, % at 6.7 µM; 320,000 tested, 0.18% active;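 active means inhibition above the campaign's mean inhibition across all tested compounds plus 3 SD, cut at about 9.5% in these data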;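 further: 0% = DMSO only and 100% = 100 µM cantharidin control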
# PME-1 primary: PME-1 (human) inhibition | Q9Y570 | recombinant PME-1, FP-Rh probe fluorescence polarization | inhibition, % at 5.9 µM | 320,000 tested, 0.53% active | AID 2130;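 active means inhibition above the campaign mean of all compounds plus 3 SD, cut at about 26% in these data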;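 further: competitive labeling of PME-1 active site by serine hydrolase directed probe; 0% = PME-1 with DMSO and 100% = wells lacking PME-1 enzyme; inhibitors block probe labeling so polarization falls and inhibition rises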
# Target sequence (Q9Y570 whole entry, looked up): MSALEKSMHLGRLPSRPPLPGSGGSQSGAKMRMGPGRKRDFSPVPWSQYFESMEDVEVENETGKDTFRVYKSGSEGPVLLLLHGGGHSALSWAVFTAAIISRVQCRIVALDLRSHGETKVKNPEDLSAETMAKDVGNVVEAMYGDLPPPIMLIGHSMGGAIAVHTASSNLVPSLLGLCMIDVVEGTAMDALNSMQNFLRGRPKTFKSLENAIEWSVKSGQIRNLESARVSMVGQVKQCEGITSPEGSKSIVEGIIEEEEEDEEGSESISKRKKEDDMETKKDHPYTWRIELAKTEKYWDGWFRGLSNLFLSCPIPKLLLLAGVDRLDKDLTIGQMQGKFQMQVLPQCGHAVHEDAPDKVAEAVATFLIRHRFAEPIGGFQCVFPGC
# Fam108B counter: blocks mouse Fam108B hydrolase in RBBP9 counter-screen; recombinant Fam108B, FP-Rh probe fluorescence polarization; inhibition, % at 9.51 µM; 300,000 tested, 0.33% active; AID 1947;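 active means inhibition above the screen mean inhibition plus 3 SD, computed separately per campaign, cut at about 18% in these data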;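 further: inhibitors lower polarization as less probe binds the enzyme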
# LYPLA1 counter: counter-screen for PME1 inhibitors: inhibitors of human LYPLA1. recombinant LYPLA1, FP-Rh probe fluorescence polarization. inhibition, % at 5.9 µM. 320,000 tested, 0.16% active;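 active means inhibition above the mean of all tested compounds plus 3 SD, set per campaign, cut at about 14% in these data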;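 further: inhibitors block serine hydrolase probe labeling of LYPLA1 so polarization falls; 0% = enzyme with DMSO and 100% = wells lacking LYPLA1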
# LYPLA2 counter: counter-screen for PME1 inhibitors: inhibitors of human LYPLA2 | 320,000 tested, 0.38% active | O95372 | inhibition, % at 5.9 µM | recombinant LYPLA2, FP-Rh probe fluorescence polarization;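 active means inhibition above the screen-wide mean plus 3 SD, limit set per campaign, cut at about 26% in these data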;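 further: 0% = LYPLA2 with DMSO and 100% = wells lacking LYPLA2 enzyme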
# PP1 inh: PP1-alpha (human) inhibition in PP5 counter-screen; P62136; AID 2235; inhibition, % at 6.7 µM; 320,000 tested, 0.9% active; purified PP1alpha, OMFP fluorescence;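 active means inhibition above the mean inhibition of all tested compounds plus 3 SD, computed separately for each screening campaign, cut at about 15% in these data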
# Target sequence (P62136 whole entry, looked up): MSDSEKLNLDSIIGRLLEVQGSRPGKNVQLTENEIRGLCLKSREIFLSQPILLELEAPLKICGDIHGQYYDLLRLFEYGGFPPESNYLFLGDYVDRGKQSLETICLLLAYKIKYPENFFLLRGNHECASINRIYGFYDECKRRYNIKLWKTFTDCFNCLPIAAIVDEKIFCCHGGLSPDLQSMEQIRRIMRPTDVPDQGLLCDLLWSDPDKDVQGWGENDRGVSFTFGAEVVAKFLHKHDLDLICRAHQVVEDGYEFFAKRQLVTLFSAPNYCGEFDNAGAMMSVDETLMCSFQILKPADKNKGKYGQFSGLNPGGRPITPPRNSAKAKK
# LYPLA2 conf: counter-screen for PME1 inhibitors: confirmation of human LYPLA2 inhibitors | shares compounds with LYPLA2 counter | recombinant LYPLA2, FP-Rh probe fluorescence polarization | inhibition, % at 5.9 µM | 1,100 tested, 72% active | AID 2232;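 active means mean inhibition across replicates above the hit cutoff set in the primary screen, cut at about 26% in these data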;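 further: blocked labeling of the enzyme by serine hydrolase FP-Rh probe lowers polarization; 0% = enzyme with DMSO and 100% = wells lacking LYPLA2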
# LYPLA2 ABPP: inhibitors of human LYPLA2; AID 652029; 150 tested, 30% active; rhLYPLA2 in mouse brain proteome, gel ABPP FP-Rh; inhibition, % at 20 µM; shares compounds with LYPLA2 counter;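 active means inhibition of LYPLA2 enzyme probe labeling above about 50%, limit read from the data; inactive means inhibition below that limit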;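 further: loss of FP-Rh probe labeling of the LYPLA2 gel band measured as band density; 0% = DMSO only control band and 100% = blank gel background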
# Starred values were filed as active, the others as inactive; nt = not tested or not shown.
SMILES,PP5 primary,PME-1 primary,Fam108B counter,LYPLA1 counter,LYPLA2 counter,PP1 inh,LYPLA2 conf,others
CCCOc1ccc(C2NC(=O)NC2=O)cc1 (stereo unspecified),-0.2,-1.3,-1.5,5.8,2.6,1.7,nt,
COC(=O)[C@]1(Cc2ccccc2)N[C@H](c2ccc(-c3ccc(F)cc3)cc2)[C@@H]2C(=O)N(C)C(=O)[C@@H]21,6.2,-1.0,-3.4,-2.9,-6.6,2.3,nt,
CS(=O)(=O)N1CCC(C(=O)Nc2ccccc2Br)CC1,0.9,6.8,4.8,-1.9,-4.7,-2.9,nt,
CCN(CC)S(=O)(=O)c1cccc(N=Nc2c(O)c3ccccc3oc2=O)c1,0.3,1.7,3.5,3.2,7.2,-2.9,nt,
Cc1ccc(OCC(=O)OCC(=O)c2ccccc2)cc1C,2.2,4.0,0.9,1.7,29.1*,0.0,2.5,
C=CCn1c(=O)c(CCC(=O)Nc2ccc(N3CCOCC3)cc2)nc2cc(C(F)(F)F)ccc21,1.7,1.8,4.4,-3.2,-4.5,-5.4,nt,
Cc1nc(C(=O)NC2CCCCC2)sc1C1(C)CC(c2cccc([N+](=O)[O-])c2)=NO1 (stereo unspecified),0.8,4.4,-1.4,-1.3,50.3*,0.9,59.6*,LYPLA2 ABPP=45.0
CN(CC(=O)O/N=C(\N)c1ccccn1)S(=O)(=O)c1ccc(Br)cc1,3.8,-4.3,-2.9,3.0,40.3*,-2.4,21.5,
Cn1c(-c2ccc(F)cc2)cnc1NCc1cc2c(cc1[N+](=O)[O-])OCO2,1.6,2.2,0.4,3.3,41.5*,2.8,44.2*,
O=C(NCc1cccc(Cl)c1)c1cc(COc2ccc3ncccc3c2)on1,0.5,-0.9,-4.4,0.0,39.5*,-0.1,35.7*,
CCCOc1ccccc1Cn1c(=O)oc2ccccc21,1.3,-0.6,-3.8,-5.3,-15.3,-0.9,nt,
O=C(c1ccc(N2CCN(C(=O)c3ccccc3)CC2)cc1)c1cccc(F)c1,0.4,-0.7,-0.3,-3.0,26.6*,-2.9,30.1*,
O=C(O/N=C\c1ccc(N2CCOCC2)c([N+](=O)[O-])c1)c1ccccc1Cl,1.8,-0.8,3.0,0.0,41.2*,-0.3,43.3*,
O=C(O)c1cccc(N2C(=O)c3ccc(C(=O)c4cccc([N+](=O)[O-])c4)cc3C2=O)c1,0.9,-0.6,-2.6,4.0,45.0*,-6.5,58.5*,LYPLA2 ABPP=45.0
O=C(Nc1ccccc1)C1CCOC1=O (stereo unspecified),-0.7,3.0,0.9,-0.3,5.2,-4.8,nt,
CCOC(=O)Nc1sc(C)c(C)c1C(=O)OCC,4.2,1.6,1.1,2.0,6.1,1.3,nt,
O=C(CSCc1ccccc1Cl)Nc1c[nH]c(=O)[nH]c1=O,-0.1,3.6,-5.3,1.5,38.6*,-0.5,-3.1,
COc1ccc(OC)c(-c2cc(C(=O)Nc3c(C)nn(Cc4ccc(Cl)cc4)c3C)no2)c1,6.7,-10.8,-13.7,11.8,44.4*,2.0,86.9*,LYPLA2 ABPP=45.0
Cc1cccc(Nc2c([N+](=O)[O-])cc(C(=O)N3CC(=O)Nc4ccccc43)cc2[N+](=O)[O-])c1,-1.6,6.0,4.9,-3.5,32.1*,5.7,38.1*,
COc1ccc(S(=O)(=O)N2CCN=C2SCc2cccc(F)c2)cc1,2.5,4.4,-0.5,1.8,4.8,-0.6,nt,
CCOc1ccc(/C=C2\SC(=S)NC2=O)cc1OC,-0.6,-16.4,-4.0,-0.5,-4.4,-3.2,nt,
CCCCC(=O)N/N=C/c1ccc(-c2ccc([N+](=O)[O-])cc2)o1,2.3,4.1,0.5,4.0,2.6,-0.5,nt,
O=C1[C@@H]2Cc3c([nH]c4ccccc34)CN2C(=O)CN1CCCCCO,-0.5,-11.1,-3.2,-1.2,29.8*,3.7,20.2,
Cn1c(-c2ccc(Cl)cc2)cnc1NCc1cc2c(cc1[N+](=O)[O-])OCO2,2.3,8.5,2.1,-0.4,50.7*,2.9,48.8*,
O=C(O)CN1C(=O)/C(=C\c2cccc(OCc3ccc(Cl)cc3)c2)SC1=S,-0.1,6.8,-1.3,-2.6,27.9*,11.1,27.1*,
SMILES,PP5 primary,PME-1 primary,Fam108B counter,LYPLA1 counter,LYPLA2 counter,PP1 inh,LYPLA2 conf,others
O=C(C[n+]1cc(-c2ccc(Cl)cc2)n2c1CCCCC2)c1ccccc1,1.2,-2.6,-1.6,1.1,-5.0,-2.3,nt,
O=[N+]([O-])c1cccnc1SCc1c(F)cccc1Cl,-1.0,-0.5,5.5,1.6,32.3*,-3.5,37.7*,
CNC(=O)COc1ncnc2sc(C)c(C)c12,4.4,-2.1,-0.7,5.0,0.4,1.8,nt,
Cc1ccc(F)cc1CNC(=O)c1cc(COc2ccc3ncccc3c2)on1,2.0,-0.5,0.4,2.1,45.7*,2.0,54.0*,LYPLA2 ABPP=31.0
O=C(NCCS(=O)(=O)c1ccc(Br)cc1)c1c(F)cccc1F,4.1,-7.9,3.7,3.9,4.7,-4.5,nt,
O=C(C1CCCCC1)N1CCc2[nH]c3ccc(F)cc3c2C1,0.9,-1.1,-3.6,-0.3,7.8,-1.4,nt,
O=C(CN1C(=O)S/C(=C\c2ccc(C(=O)O)cc2)C1=O)Nc1ccccc1,1.7,1.0,-8.2,2.3,58.4*,-1.8,66.7*,LYPLA2 ABPP=63.0*
COc1ccc(N2CCN(C(=O)CSc3nc4[nH]ncc4c(=O)n3-c3ccc(Br)cc3)CC2)cc1,2.1,-0.9,3.8,12.1,46.9*,4.7,42.2*,
CCC1CCC(c2nnc(-c3ccc([N+](=O)[O-])cc3)o2)CC1 (stereo unspecified),1.0,-2.3,3.9,6.0,49.3*,-0.3,51.3*,LYPLA2 ABPP=23.0
CCN(CC)S(=O)(=O)c1ccc(N2CCOCC2)c(NC(=O)CNCCc2ccccc2)c1,-0.8,6.4,-0.3,0.1,53.0*,-3.5,57.6*,LYPLA2 ABPP=16.0
O=c1cc(Cl)c(-c2ccccc2)nn1Cc1ccc(Cl)cc1,3.9,4.5,-6.9,-0.5,26.4*,3.0,35.1*,
CCOC(=O)c1c(NC(=O)CN2C(=O)NC(C)(c3ccc(Cl)cc3)C2=O)sc(C(=O)NC)c1C (stereo unspecified),5.0,11.6,0.3,5.2,41.4*,1.7,34.2*,
CC(=O)Oc1ccc(C(=O)Nc2cccc(C(=O)NC(C)(C)C)c2)cc1,2.5,3.4,-3.1,-3.9,0.9,-1.4,nt,
N#CC1=C2N=C(N)c3ccccc3N2C2=C(C(=O)CCC2)C1c1ccc(Cl)cc1 (stereo unspecified),5.9,17.1,4.2,-0.2,7.4,14.1,nt,
CC(C)C(=O)O/N=C(\N)c1ccc(Oc2ccc(Cl)cc2)c([N+](=O)[O-])c1,-0.6,-0.5,-1.7,-1.2,-1.6,-3.7,nt,
Cc1ccccc1OCC(=O)Nc1ccccc1NC(=O)c1ccco1,1.2,3.6,-3.6,7.8,6.6,-5.4,nt,
O=C1c2ccccc2C(=O)N1C/C=C/c1ccccc1,-0.7,-3.1,2.0,-3.8,18.3,1.3,nt,
